# High-throughput results: PubChem BioAssay, National Center for Advancing Translational Sciences (NCATS)
# uPA surface inh: cell surface uPA generation inhibition | cell surface uPA generation assay, qHTS | Potency, µM (highest dose often 38.3 µM), actives largely listed as inhibitors | AID 540303 | 330,000 tested, 0.31% active; active = well fitted inhibition curve with a large enough effect; inconclusive = small, poorly fitted or top-dose-only effect; inactive = no such curve, though single readings can be large or run the other way; tested in mouse RAW 264.7 cells; also: nearly all actives have a fitted effect of over 55% in size
# CtBP-E1A inh: inhibitors of CtBP/E1A interaction; AlphaScreen GST-E1A/His-CtBP binding, 1536-well; stronger effect = lower value; activity change, % (no concentration beside the values); 340,000 tested, 0.49% active; AID 651724
#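 Homogeneous bead-based format: GST-tagged E1A captured on glutathione donor beads, His-tagged CtBP on nickel acceptor beads; compounds precede bead addition by 2 h at 37 °C.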
# MBNL1-CUG inh: MBNL1-poly(CUG) RNA binding inhibition | Potency, µM (top dose mostly 57.5 µM), hits mostly inhibitors | Q9NR56 | 280,000 tested, 0.036% active | TR-FRET MBNL1-His/biotin-(CUG)12 binding, 665/545 ratio; active = well fitted inhibition curve with a large enough effect in the signal ratio, with a control signal flat, not every such curve was filed as active; inconclusive = small, poorly fitted or top-dose-only effect, or effect the other way, or a change in a side signal; inactive = no such curve, though single readings can be large or run the other way; the % refers to the signal ratio
#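 TR-FRET readout: Ex 340 nm, 665/545 nm emission ratio, normalized to buffer-only (basal) and MBNL1-(CUG)12 controls. Complex of MBNL1-His with Biotin-(CUG)12, compounds 92 nM–58 uM, incubated 60 min at room temperature.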
# Mito fusion yeast: blocks mitochondrial division or promotes mitochondrial fusion; S. cerevisiae fusion-defective mutant growth rescue, CellTiterGlo 48 h; Potency, µM (series often up to 46.1 µM), most hits filed as activators; 320,000 tested, 0.23% active; AID 485298; active = well fitted activation curve with a large enough effect; inconclusive = small, poorly fitted or top-dose-only effect; inactive = no such curve, though single readings can be large or run the other way; also: nearly all actives have a fitted effect of over 45% in size
#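 Compounds are tested for their ability to restore growth of mitochondrial fusion-defective yeast strains at non-permissive 37C in YPEG medium over 48 hours. Viability is quantified by luciferase luminescence.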
# Six1-Eya2 inh: inhibitors of human Six1/Eya2 interaction; Q15475+O00167; AlphaScreen GST-Six1/His-Eya2 binding, biochemical; stronger effect = lower value; activity change, % (concentration not given with the values); 360,000 tested, 0.56% active
# Target sequence (O00167 whole entry, looked up): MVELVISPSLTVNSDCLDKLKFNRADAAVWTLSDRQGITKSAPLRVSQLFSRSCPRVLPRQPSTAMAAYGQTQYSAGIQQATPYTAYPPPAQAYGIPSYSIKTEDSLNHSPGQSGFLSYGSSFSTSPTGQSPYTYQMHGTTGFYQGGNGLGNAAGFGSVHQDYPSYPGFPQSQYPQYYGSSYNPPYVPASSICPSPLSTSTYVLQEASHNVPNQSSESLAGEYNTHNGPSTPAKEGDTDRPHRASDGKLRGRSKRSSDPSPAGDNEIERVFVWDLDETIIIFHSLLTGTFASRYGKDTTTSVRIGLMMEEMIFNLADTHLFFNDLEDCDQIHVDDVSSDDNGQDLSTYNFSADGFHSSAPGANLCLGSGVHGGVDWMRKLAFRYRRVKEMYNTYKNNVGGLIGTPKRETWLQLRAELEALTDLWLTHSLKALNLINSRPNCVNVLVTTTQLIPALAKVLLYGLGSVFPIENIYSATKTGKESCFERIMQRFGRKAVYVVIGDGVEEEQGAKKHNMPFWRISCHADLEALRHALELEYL
# Target sequence (Q15475 whole entry, looked up): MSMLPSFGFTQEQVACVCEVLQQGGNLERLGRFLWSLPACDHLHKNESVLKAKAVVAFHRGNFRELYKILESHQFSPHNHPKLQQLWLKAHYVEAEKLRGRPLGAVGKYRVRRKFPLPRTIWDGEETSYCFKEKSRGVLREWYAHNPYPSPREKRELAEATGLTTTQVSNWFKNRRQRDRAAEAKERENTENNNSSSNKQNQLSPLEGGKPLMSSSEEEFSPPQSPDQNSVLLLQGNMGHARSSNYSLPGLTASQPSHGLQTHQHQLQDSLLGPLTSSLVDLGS
#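 AlphaScreen with GST-Six1 and His-Eya2 (5X mix: 250 nM and 500 nM), glutathione donor and nickel acceptor beads; buffer 50 mM Tris pH 8.0, 300 mM NaCl, 1 mM TCEP; 1 h at 37 C in the dark.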
# A number is an active result; . = inactive; ? = inconclusive; / = not tested or not shown; [ ] = another dose, or the depositor's remark. In the library only some 1.1% were active in any assay of this set; here they are far more common. Rule as the data show it, unless noted: active = activity change below about -65%; inconclusive = mostly about -30% to -63%; inactive = weaker than that.
SMILES,uPA surface inh,CtBP-E1A inh,MBNL1-CUG inh,Mito fusion yeast,Six1-Eya2 inh
Cc1c(NC(=S)N/N=C/c2ccc([N+](=O)[O-])cc2O)c(=O)n(-c2ccccc2)n1C,.,-93,?,.,-84
CCCCCCN1C=CC=C/C1=C/C=C(C#N)C#N,.,?,.[11.5 µM],12.6µM,?
Cc1ccn2c(NC3CCCC3)c(-c3ccccn3)nc2c1,.,-80.0,.,.,-66.0
O=C(N/N=C/c1ccccn1)c1ccncc1,.,/,.,.,-75
COc1cc2c(cc1OC)C(C)N(C(=O)c1cccs1)CC2 (stereo not given),.,.,.,.,.
O=C1C=C(OCCCl)CC(c2cccc(Cl)c2)O1 (stereo not given),/,.,/,/,.
O=C(N/N=C/c1ccc(O)cc1O)c1ccncc1,?,-91.2,.,.,-92.9
Cc1c(NC(=S)N/N=C/C=C/c2ccc([N+](=O)[O-])cc2)c(=O)n(-c2ccccc2)n1C,.,.,?,.,.
COc1ccccc1N1CCN(C(=O)c2cc3c(s2)-c2ccccc2OC3)CC1,.,.,.,.,.
COc1ccc(Cl)cc1NC(=O)CN(C)C(=O)c1cc2c(F)cccc2s1,6.31µM,/,/,?,.
Cc1cccc2sc(NNC(=O)c3ccc(S(=O)(=O)N4CCCC(C)C4)cc3)nc12 (stereo not given),8.9µM,.,.,.,.
CCCCOC(=O)c1ccc(NC(=O)c2c(Cl)ccc(Cl)c2OC)cc1,.,.,.,16µM,.
O=C1/C(=C/c2ccsc2)CC/C1=C\c1cccs1,/,/,/,12µM,/
CC1(c2nc3ccccc3[nH]2)CCC2=Nc3ccccc3CN21 (stereo not given),/,.,/,/,.
Cc1ccc(CNC(=O)c2c[nH]c3ccc(S(=O)(=O)Nc4ccc(C(C)C)cc4)cc3c2=O)cc1,/,/,/,.,/
CC1(C(=O)NS(=O)(=O)Cc2ccccc2)CCN1C(=O)Cc1ccccc1Cl (stereo not given),/,.,/,/,.
O=C(CSc1ccc(-c2ccccn2)nn1)NC1CCCCC1,.,-72.1,.,.,-89.9
COc1cccc(Nc2nc(-c3sc(N)nc3C)cs2)c1,/,-72,.,.,?
CCOc1cc2nc(-c3ccc(OC)c(OC)c3)nc(NCCCN3CCOCC3)c2cc1OC,.,-88,.,.,-91
C/C(CCc1ccc2c(c1)OCO2)=N\NC(=O)c1ccccc1,.,.,.,.,.
O=C(Cn1cncn1)N/N=C/c1cc([N+](=O)[O-])ccc1O,.,/,?,.,-91.1
O=C(NCCO)c1ccc2nc(-c3ccco3)c(-c3ccco3)nc2c1,.,.,?,.,?
CN(CC(=O)Nc1ccc(Cl)c(C(F)(F)F)c1)C(=O)CCNC(=O)c1ccco1,.,.,/,.,.
COc1ccc(S(=O)(=O)Nc2cccc(-c3ccc4nncn4n3)c2)cc1F,2.8µM,/,.,.,.
c1ccc(-n2ncc3c(N4CCCCC4)ncnc32)cc1,1.6µM,.,.,.,.
SMILES,uPA surface inh,CtBP-E1A inh,MBNL1-CUG inh,Mito fusion yeast,Six1-Eya2 inh
COc1cccc2sc3ccc(C#CC4(O)CCCCC4)cc3c(=O)c12,?,.,.,.,.
O=C(C[n+]1ccccc1)N/N=C/c1cc(Br)ccc1F,.,.,/,.,.
Cc1c(C(=O)NC2CC(C)(C)NC(C)(C)C2)oc2c(Cl)cccc12,/,.,/,/,.
O=S(=O)(c1ccc(F)cc1)N1CCn2c(nc3ccccc32)C1,.,.,.,.,.
CN1/C(=C\C(=S)NC(=O)c2cccc(Br)c2)C(C)(C)c2ccccc21,.,-70,.,.,-73
O=C1CC(c2ccccc2)c2c(n3ncnc3[nH]c2=O)N1 (stereo not given),/,/,/,.,/
Cc1cccc(C)c1NC(=O)C1(C)CSCC(=O)N1Cc1cccc(C(F)(F)F)c1 (stereo not given),/,.,/,/,.
CC(C)Nc1ccc(Nc2ccnc3cc4ccccc4cc23)cc1,.,-81,/,.,-70
CC(=O)O[C@]1(C(C)=O)CC[C@H]2[C@@H]3C=C(Cl)C4=CC(=O)CC[C@]4(C)[C@H]3CC[C@@]21C,.,.,.,?,.
CC(C(=O)O)N1C(=O)/C(=C/C=C/c2ccco2)SC1=S (stereo not given),.,.,?,.,-74.0
CN(C)c1ccc(CN2CCC(C(=O)NC(c3ccc(F)cc3)c3ccc4ccccc4n3)CC2)cc1 (stereo not given),/,?,/,/,-65.7
Cc1sc2ncnc(N/N=C/c3cccc(O)c3)c2c1C,.,.,?,.,?
S=c1[nH]nc(-c2ccccn2)n1/N=C/c1cccc2ccccc12,.,?,/,.,-67
NC(=S)NN=C1CSSC1,/,-89,/,/,-94
CCCCCC(=O)N1C[C@H](n2cc(C3CC3)nn2)[C@@H](O)C[C@@H]1c1ccc(Cl)cc1,/,.,/,/,.
COc1ccc(Cl)cc1NC(=O)CN(C)CC(=O)Nc1ccc(Br)cc1,.,.,.,.,.
O=C(N/N=C(\Cc1ncc[nH]1)c1ccccc1)c1ccncc1,.,-90,.,.,-82
COc1cc(NC(=O)C2(C)CCN2C(C)C)cc(OC)c1OC (stereo not given),/,.,/,/,.
COC(=O)c1ccccc1NC1=C/C(=N\S(=O)(=O)c2ccc(C(=O)O)cc2)c2ccccc2C1=O,.,-80.3,?,.,?
Cc1cc(C)n2c(NC3CCCC3)c(-c3cc4ccccc4o3)nc2n1,/,.,/,/,.
Cc1ccccc1N1C(=O)c2ccccc2N2C(=O)c3ccccc3C12 (stereo not given),.,.,.,14µM,.
O=C(NC1CCCC1)C1C(c2ccc(C(F)(F)F)cc2)=Nc2ccccc2N1C(=O)c1ccccc1 (stereo not given),/,.,/,/,.
COc1ccc(-c2csc(NC(=O)c3ccccc3NS(=O)(=O)c3ccc(F)c(F)c3)n2)cc1,.,.,.,.,.
CC1(C)CCC(=NNC(N)=S)CC1,.,.,/,/,.
COC(=O)[C@@]12CCCCN1[C@H](c1ccc(-c3ccc(F)cc3)cc1)[C@@H]1C(=O)N(C)C(=O)[C@@H]12,.,.,/,12.6µM,.
SMILES,uPA surface inh,CtBP-E1A inh,MBNL1-CUG inh,Mito fusion yeast,Six1-Eya2 inh
CC(C)NC(=O)C1(C)CN(S(C)(=O)=O)CC(=O)N1CCOc1ccccc1 (stereo not given),/,.,/,/,.
COc1ccccc1Cc1c(C(C)(C)C)nc2ccc(C)cn12,/,.,/,/,.
O=C(O)COc1ccccc1/C=N/NC(=O)c1cc(-c2ccc(Cl)cc2)nc2ccccc12,.,-81.0,.,.,-80.2
C=CCn1c(SCC(=O)Nc2ccc3c(c2)OCO3)nnc1-c1cc(Br)ccc1O,.,-92.2,.,.,-84.6
COc1cccc(/C=N/NC(=O)CNC(=O)COc2cccc(C)c2)c1O,?,/,.,.,-72.9
O=C(NNc1c2ccccc2nc2ccccc12)c1ccc(O)cc1,?,-74.9,?,.,?
CCc1cc(C(=O)N/N=C/c2ccc(O)cc2O)c2ccccc2n1,.,-96.8,.,.,-92.6
